# Assay results: PubChem BioAssay (NCI)
# About 79,000 compounds went through this panel and 15% of them were active in at least one assay; those are over-represented in the sample as a whole. Values without a mark were called inactive. The source made the active and inactive calls. Cut-off read from the data, not from the text of the source: active = growth inhibition above about 70%; inactive = the rest.
# Columns and labels:
# [1] = NCI Yeast Anticancer Drug Screen. Data for the rad50 strain (AID 155);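 note: 0% = growth of vehicle-only cultures of the same strain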; settings: S. cerevisiae rad50 strain growth inhibition, active compounds read high
# Summary of the method: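 DNA repair mutant yeast, compound exposure, growth read-out; inhibition is taken relative to vehicle.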
# [2] = NCI Yeast Anticancer Drug Screen. Data for the mec2-1 strain (AID 157); settings: S. cerevisiae mec2-1 strain, active compounds read high
# Summary of the method: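 Growth inhibition is read against vehicle-treated controls after compound exposure of the mec2-1 yeast strain, which is defective in DNA damage repair or cell cycle control.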
# [3] = NCI Yeast Anticancer Drug Screen. Data for the sgs1 mgt1 strain (AID 161);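 note: 0% = growth of cultures given vehicle only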; settings: S. cerevisiae sgs1 mgt1 strain, active compounds read high
# Summary of the method: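 Growth of a repair-deficient yeast mutant was monitored after compound treatment and expressed as inhibition relative to vehicle-treated cultures.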
# [4] = NCI Yeast Anticancer Drug Screen. Data for the cln2 rad14 strain (AID 165);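 note: 0% = growth equal to vehicle treated cultures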; settings: S. cerevisiae cln2 rad14 strain, active compounds read high
# Summary of the method: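 Growth inhibition, relative to vehicle-treated controls, is the read-out. The test organism is a yeast strain with defined genetic alterations, cln2 rad14.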
# [5] = NCI Yeast Anticancer Drug Screen. Data for the bub3 strain (AID 167); settings: S. cerevisiae bub3 mutant strain, active compounds read high
# Summary of the method: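 In this screen, a yeast mutant lacking normal mitotic checkpoint function is challenged with compound. Relative growth versus vehicle gives the inhibition value.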
# [6] = NCI Yeast Anticancer Drug Screen. Data for the mlh1 rad18 strain (AID 175); settings: S. cerevisiae mlh1 rad18 strain growth inhibition, active compounds read high
# Summary of the method: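 Cells of a genetically altered yeast strain, deficient in DNA damage repair, were treated with compound. Their growth was then compared with that of vehicle-treated cultures to give inhibition.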
# [7] = at 5.0 µM (retest, dose inferred, filed as 0.5)
# [8] = at 50.0 µM (retest, dose inferred, filed as 5.0)
Compound,"growth inhibition [1, 7]","growth inhibition [1, 8]",growth inhibition ([1]; at 50.0 µM),"growth inhibition [2, 7]","growth inhibition [2, 8]",growth inhibition ([2]; at 50.0 µM),"growth inhibition [3, 7]","growth inhibition [3, 8]",growth inhibition ([3]; at 50.0 µM),"growth inhibition [4, 7]","growth inhibition [4, 8]",growth inhibition ([4]; at 50.0 µM),"growth inhibition [5, 7]","growth inhibition [5, 8]",growth inhibition ([5]; at 50.0 µM),"growth inhibition [6, 7]","growth inhibition [6, 8]",growth inhibition ([6]; at 50.0 µM)
c1ccc2nc(C[n+]3cccc4ccccc43)ccc2c1,86% (active),99% (active),97.5% (active),73% (active),99% (active),97.8% (active),70% (active),97% (active),58.4%,72% (active),99% (active),80% (active),64%,98% (active),97.9% (active),73% (active),98% (active),97.1% (active)
CC(C)Cc1cc2c(cc1O)CCC1C2CC[C@@]2(C)C1CC[C@@H]2O (stereo partly specified),-10%,97% (active),75.8% (active),-17%,95% (active),80.4% (active),-12%,97% (active),86.5% (active),-22%,98% (active),89.3% (active),-34%,97% (active),87% (active),-11%,97% (active),88.4% (active)
Cc1ccc(NC(=S)SCc2ccc(Cl)cc2)cc1Cl,33%,97% (active),90.5% (active),19%,98% (active),92.3% (active),44%,99% (active),92.2% (active),40%,98% (active),89.8% (active),55%,99% (active),91.9% (active),23%,97% (active),91% (active)
COc1ccc2[nH]cc(C(=O)O)c2c1,-4%,55%,38%,-5%,65%,2.6%,7%,31%,66.3%,0%,36%,40%,1%,46%,79.8% (active),-30%,84% (active),25%
COc1cccc(CCCNC(=O)Cc2ccccc2CO)c1,12%,14%,34.2%,9%,5%,-55.1%,9%,12%,-13.8%,1%,5%,7.7%,11%,14%,-12.2%,13%,10%,-46.8%
CC(=O)Oc1cc(Cl)ccc1Cc1ccc(Cl)cc1OC(C)=O,0%,87% (active),94.5% (active),1%,78% (active),91.4% (active),0%,76% (active),85.1% (active),2%,89% (active),90.7% (active),2%,83% (active),94.8% (active),1%,90% (active),94.7% (active)
CCCOC(=O)COc1ccccc1C(=O)OCCC,5%,10%,-1.2%,2%,7%,-15.5%,0%,11%,6%,13%,15%,14.9%,10%,44%,23.2%,0%,13%,-11.4%
CCCCN(c1ccccc1)c1ncnc2c1ncn2C,1%,83% (active),89.7% (active),-3%,86% (active),79.8% (active),0%,86% (active),89% (active),0%,76% (active),74.2% (active),6%,88% (active),79.2% (active),5%,89% (active),89.9% (active)
O=c1c2ccccc2c2ccccc2c(=O)n1-c1cc2c3ccccc3ccc2c2ccccc12,12%,16%,-16.2%,-11%,9%,-12.8%,-4%,9%,-2.4%,-11%,-10%,68.2%,-12%,-5%,-66.5%,5%,9%,37.8%
CC1COC(c2cn[nH]c2C(N)=O)C1O (stereo unspecified),-7%,13%,-0.5%,5%,15%,21%,7%,14%,-6.4%,-33%,-18%,39.4%,4%,24%,0.85%,3%,16%,7.65%
Cc1cccc(/C=N/Nc2ccccn2)n1,22%,27%,83% (active),17%,37%,78.8% (active),20%,38%,37.1%,17%,37%,23.8%,,,,21%,42%,87.6% (active)
C=CCOCCC=O,7%,38%,45.4%,3%,5%,14.2%,2%,4%,36%,4%,2%,-20.4%,4%,-3%,47.7%,4%,11%,54.6%
CCOC(=O)/C(=C\c1cccc(Br)c1)C(C)=O,47%,100% (active),92.8% (active),51%,99% (active),94.9% (active),47%,99% (active),93.1% (active),45%,99% (active),92.9% (active),87% (active),100% (active),92.7% (active),82% (active),100% (active),92.5% (active)
